Experimental findings from ChEMBL document CHEMBL3988442, “University of Dundee, Small-Polar-MMV Screening Library” (2021) are described below.

For some of these results: Potency and affinity values are given separately.

What all share (parameters): scale not given: direction of the effect not stated beside the values
The target in test [1] is Protein translocase subunit SecA (Escherichia coli (strain K12)) (UniProt P10408). Description: Assay to Identify E. coli SecA ATPase Inhibitors. The test is classed as functional. To be noted: 30 µM.
The target in test [2] is T1, Ubiquitin-activating enzyme e1, putative (Leishmania donovani (strain BPK282A1)) (UniProt E9BSI1).
T1 sequence (whole entry): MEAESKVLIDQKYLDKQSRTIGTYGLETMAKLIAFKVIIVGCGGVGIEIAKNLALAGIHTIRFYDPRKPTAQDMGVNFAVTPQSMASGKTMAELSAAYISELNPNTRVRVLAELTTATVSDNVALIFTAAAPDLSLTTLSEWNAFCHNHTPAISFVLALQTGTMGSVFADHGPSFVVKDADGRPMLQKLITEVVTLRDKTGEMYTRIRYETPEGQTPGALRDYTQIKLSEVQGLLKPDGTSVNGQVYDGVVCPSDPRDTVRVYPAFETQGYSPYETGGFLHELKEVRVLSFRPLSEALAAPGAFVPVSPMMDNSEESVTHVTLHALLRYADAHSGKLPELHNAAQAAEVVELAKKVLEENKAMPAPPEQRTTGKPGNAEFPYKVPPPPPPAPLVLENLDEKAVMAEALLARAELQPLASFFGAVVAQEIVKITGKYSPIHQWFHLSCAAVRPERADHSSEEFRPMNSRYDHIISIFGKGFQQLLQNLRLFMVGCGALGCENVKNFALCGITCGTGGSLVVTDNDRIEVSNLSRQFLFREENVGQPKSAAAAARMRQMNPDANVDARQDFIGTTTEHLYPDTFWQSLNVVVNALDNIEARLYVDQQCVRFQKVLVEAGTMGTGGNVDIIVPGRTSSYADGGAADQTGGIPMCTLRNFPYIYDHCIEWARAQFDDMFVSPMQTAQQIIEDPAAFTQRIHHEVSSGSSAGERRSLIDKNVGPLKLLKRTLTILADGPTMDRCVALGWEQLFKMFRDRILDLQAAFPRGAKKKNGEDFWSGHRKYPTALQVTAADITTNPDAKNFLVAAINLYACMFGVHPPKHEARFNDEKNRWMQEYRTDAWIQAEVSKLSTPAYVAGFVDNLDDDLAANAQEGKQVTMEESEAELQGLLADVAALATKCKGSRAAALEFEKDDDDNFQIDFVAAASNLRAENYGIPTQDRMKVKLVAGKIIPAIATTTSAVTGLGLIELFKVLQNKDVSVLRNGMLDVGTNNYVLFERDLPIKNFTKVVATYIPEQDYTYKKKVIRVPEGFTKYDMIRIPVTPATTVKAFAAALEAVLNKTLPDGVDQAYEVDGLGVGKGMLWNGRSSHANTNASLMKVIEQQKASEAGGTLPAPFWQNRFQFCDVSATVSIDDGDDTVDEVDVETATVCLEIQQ
Nature of the test: Leishmania donovani Ubiquitin Activating Enzyme (LdE1). Format: functional. The following applies: 30 µM.

The target of test [3] is AMP-activated protein kinase, AMPK (Homo sapiens) (UniProt P54646+O43741+P54619+Q9UGJ0+Q9Y478+Q13131+Q9UGI9). Description: AMP-dependent Kinase enzyme assay. An in vitro enzyme assay that detects ADP turnover that is directly proportional to AMPK activity. This uses naive AMPK that is activated during the assay with MK-8722. The test is classed as functional. To be noted: 30 µM.

Test [4] concerns the target Sialic acid-binding Ig-like lectin 9 (Homo sapiens) (UniProt Q9Y336). Description: Hs-Siglec9 ALPHAscreen SOP 20170721. To be noted: 10 µM. On the technique in general: Alpha assays give light when donor and acceptor beads are brought close together.
In test [5] the test system is Trypanosoma cruzi. Description: Trypanosoma cruzi phosphomannomutase and mannose-1-phosphate guanylyltransferase assay. The test is classed as functional. The following applies: 10 µM.
The target of test [6] is T2, Arginase-2, mitochondrial (Homo sapiens) (UniProt P78540).
T2 sequence (whole entry): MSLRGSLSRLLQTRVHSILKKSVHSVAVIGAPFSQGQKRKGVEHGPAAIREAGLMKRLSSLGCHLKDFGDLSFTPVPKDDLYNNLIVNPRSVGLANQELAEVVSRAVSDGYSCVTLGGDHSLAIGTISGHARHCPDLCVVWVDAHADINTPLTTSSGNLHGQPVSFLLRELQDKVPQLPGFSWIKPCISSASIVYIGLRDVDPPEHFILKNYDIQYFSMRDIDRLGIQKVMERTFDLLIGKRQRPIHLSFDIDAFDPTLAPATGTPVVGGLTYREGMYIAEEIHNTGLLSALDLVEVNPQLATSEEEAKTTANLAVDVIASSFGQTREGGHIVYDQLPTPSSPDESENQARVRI
Nature of the test: in vitro enzyme assay to detect the production of urea directly proportional to the activity of Arginase II. Note: in the data most compounds retested in dose-response had high values. The following applies: 33.3 µM. The test is classed as functional.

For test [7], the target named is T3, Proteasome subunit beta (Trypanosoma cruzi) (UniProt O96673).
T3 sequence (whole entry): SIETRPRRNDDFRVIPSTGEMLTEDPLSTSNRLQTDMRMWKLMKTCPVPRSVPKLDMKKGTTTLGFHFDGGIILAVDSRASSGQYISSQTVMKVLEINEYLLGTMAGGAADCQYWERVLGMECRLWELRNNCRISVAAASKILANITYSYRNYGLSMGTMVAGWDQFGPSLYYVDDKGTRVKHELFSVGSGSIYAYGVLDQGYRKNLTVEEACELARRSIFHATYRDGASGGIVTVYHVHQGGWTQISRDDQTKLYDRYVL
Description: Trypanosoma cruzi proteasome chymotrypsin-like activity (TcProtChymo) assay. Note: in the data most compounds retested in dose-response had high values. The following applies: 9.37 µM. The test is classed as functional.

The species named for test [8] is Homo sapiens. Nature of the test: To identify inhibition of the IFN signalling (Jak-Stat) pathway via expression of an eGFP reporter gene under the control of an IFN-stimulated response element (ISRE) containing MxA promoter. The following applies: 30 µM. Format: functional. On the technique in general: A reporter such as luciferase makes a cellular process visible.

Test [9] addresses T4, Tyrosyl-tRNA synthetase, putative (Trypanosoma cruzi (strain CL Brener)) (UniProt Q4DSP6).
T4 sequence (whole entry): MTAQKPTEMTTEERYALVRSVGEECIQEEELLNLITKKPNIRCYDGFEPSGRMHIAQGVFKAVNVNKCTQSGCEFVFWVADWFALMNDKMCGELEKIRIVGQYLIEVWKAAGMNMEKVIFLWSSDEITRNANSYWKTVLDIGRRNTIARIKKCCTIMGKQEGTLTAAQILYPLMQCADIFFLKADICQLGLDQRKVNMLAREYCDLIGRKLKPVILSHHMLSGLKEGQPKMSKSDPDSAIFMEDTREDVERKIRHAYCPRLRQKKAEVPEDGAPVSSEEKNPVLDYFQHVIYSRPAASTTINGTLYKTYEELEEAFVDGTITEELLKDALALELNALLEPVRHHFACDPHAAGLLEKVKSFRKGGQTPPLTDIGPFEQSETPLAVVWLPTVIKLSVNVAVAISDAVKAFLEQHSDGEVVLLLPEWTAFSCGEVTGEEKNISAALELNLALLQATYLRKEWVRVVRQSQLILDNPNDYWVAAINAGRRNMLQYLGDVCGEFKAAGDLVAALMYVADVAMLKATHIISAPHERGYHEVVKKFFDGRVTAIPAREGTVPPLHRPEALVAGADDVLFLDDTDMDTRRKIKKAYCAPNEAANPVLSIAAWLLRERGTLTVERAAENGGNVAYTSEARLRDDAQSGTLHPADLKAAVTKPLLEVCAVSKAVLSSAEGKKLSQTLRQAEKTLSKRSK
Description: Trypanosoma cruzi tyrosyl tRNA synthetase (TcYRS) _High Tyrosine SOP. Note: in the data most compounds retested in dose-response had high values. Format: functional. To be noted: 30 µM.

Test [10] addresses T4, Tyrosyl-tRNA synthetase, putative (Trypanosoma cruzi (strain CL Brener)). Description: Trypanosoma cruzi tyrosyl tRNA synthetase (TcYRS) SOP. The test is classed as functional. The following applies: 30 µM.
The target in test [11] is Chromo domain-containing protein 1 (Saccharomyces cerevisiae (strain ATCC 204508 / S288c) (Baker's yeast)) (UniProt P32657). Description: ScCHD-1 Enzyme Inhibition Assay. Note: in the data most compounds retested in dose-response had high values. The test is classed as functional. To be noted: 30 µM.
Chain of Chromo domain-containing protein 1 (Saccharomyces cerevisiae (strain ATCC 204508 / S288c) (Baker's yeast)) (P32657 whole entry, the tested form may be a part): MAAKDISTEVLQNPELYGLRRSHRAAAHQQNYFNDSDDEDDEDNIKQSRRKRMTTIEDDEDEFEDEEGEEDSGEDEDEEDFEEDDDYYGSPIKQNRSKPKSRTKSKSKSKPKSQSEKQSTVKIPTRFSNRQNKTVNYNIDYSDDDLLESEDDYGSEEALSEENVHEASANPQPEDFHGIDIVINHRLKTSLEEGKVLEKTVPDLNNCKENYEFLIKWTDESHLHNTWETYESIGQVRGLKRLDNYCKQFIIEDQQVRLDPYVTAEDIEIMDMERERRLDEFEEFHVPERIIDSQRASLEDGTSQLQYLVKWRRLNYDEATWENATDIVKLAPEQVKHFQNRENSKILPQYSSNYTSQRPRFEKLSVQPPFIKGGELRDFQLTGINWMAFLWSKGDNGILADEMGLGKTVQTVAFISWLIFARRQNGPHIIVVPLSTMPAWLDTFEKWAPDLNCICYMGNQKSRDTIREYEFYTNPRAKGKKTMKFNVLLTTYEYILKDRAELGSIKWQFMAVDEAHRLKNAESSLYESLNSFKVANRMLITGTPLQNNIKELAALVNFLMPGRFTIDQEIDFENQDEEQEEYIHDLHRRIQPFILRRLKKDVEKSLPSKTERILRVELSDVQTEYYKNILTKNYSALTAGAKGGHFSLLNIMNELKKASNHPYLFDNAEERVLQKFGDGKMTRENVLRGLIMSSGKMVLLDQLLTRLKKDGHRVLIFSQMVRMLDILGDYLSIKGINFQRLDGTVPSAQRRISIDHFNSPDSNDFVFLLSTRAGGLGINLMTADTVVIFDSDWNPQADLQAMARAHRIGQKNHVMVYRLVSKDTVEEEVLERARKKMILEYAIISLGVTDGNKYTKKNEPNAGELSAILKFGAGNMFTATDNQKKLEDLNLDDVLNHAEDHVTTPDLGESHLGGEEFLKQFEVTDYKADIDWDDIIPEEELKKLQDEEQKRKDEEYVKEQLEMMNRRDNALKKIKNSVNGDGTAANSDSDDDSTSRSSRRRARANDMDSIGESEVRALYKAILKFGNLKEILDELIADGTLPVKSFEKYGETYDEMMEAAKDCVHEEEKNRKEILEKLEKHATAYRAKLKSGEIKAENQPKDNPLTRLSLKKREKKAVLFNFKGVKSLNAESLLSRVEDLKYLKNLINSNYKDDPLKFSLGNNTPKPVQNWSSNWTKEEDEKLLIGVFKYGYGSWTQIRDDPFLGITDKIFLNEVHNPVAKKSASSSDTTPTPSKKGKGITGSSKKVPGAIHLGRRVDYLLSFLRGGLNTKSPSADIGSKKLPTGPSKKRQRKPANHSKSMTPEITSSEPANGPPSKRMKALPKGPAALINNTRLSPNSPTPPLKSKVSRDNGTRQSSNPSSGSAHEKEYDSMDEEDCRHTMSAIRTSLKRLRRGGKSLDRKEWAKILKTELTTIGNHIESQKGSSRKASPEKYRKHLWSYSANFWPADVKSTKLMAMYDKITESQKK

Chain of Protein translocase subunit SecA (Escherichia coli (strain K12)) (P10408 whole entry): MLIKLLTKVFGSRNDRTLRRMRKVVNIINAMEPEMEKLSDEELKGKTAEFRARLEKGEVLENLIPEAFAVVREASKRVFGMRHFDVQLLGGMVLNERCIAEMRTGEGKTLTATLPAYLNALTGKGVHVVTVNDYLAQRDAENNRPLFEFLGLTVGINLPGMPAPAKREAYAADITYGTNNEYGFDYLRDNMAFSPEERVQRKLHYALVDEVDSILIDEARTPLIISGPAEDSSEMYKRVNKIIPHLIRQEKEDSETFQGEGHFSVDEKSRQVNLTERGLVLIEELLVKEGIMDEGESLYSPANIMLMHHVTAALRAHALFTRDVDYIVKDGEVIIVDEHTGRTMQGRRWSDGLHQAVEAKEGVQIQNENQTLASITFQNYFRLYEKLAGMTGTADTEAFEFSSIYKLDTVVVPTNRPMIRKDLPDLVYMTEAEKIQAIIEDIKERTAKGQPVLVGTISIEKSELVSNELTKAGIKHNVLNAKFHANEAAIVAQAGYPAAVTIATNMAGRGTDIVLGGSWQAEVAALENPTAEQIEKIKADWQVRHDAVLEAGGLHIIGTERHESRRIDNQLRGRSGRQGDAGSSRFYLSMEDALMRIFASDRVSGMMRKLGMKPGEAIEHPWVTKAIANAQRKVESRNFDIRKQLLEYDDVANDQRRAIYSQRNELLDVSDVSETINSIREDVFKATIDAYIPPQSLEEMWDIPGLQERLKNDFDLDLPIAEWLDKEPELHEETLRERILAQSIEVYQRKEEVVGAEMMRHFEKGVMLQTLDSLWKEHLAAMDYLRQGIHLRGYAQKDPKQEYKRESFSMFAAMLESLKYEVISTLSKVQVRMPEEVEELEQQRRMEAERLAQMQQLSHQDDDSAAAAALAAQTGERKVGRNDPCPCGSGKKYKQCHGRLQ
Chain of Sialic acid-binding Ig-like lectin 9 (Homo sapiens) (Q9Y336 whole entry): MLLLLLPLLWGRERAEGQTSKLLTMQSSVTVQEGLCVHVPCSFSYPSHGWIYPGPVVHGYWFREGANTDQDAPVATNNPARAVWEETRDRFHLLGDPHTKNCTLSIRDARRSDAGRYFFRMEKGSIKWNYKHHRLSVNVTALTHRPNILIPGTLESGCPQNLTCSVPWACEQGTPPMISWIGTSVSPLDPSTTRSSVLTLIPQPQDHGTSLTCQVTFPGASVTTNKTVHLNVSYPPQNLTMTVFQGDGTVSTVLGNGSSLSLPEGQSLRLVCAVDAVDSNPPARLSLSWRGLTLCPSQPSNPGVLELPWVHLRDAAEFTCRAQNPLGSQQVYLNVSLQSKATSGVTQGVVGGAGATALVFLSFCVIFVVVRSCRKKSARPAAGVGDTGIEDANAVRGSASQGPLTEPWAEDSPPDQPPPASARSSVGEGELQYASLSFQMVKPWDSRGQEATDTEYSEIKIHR

`COC(=O)C(C)(C)NC(=O)C1CC(=O)N(C)C1` (stereo unspecified): the Percent Effect in [1] was -1.38%; in test [2], -2.74%; in [3], -4.39%; in [4] it was 9.64%; in test [5], 2.78%; in test [6], -0.798%. Further, the Percent Effect in test [7] was 3.17%; in [8], -3.68%; in [9] it was -1.04%; in test [10], 8.64%; in test [11], 4.14%.

With `CCCn1c(C)c(CC(=O)N(C)CCOC)c2c1CC(C)(C)CC2=O`, the Percent Effect in [1] was -3.48%; in [2], 5.2%; in test [3] it was 0.628%; in test [4], 11.4%; in test [5], 6.59%; in test [6], -38.6%. Besides, the Percent Effect in test [7] was 3%; in test [8] it was -27.9%; in [9], 6.45%; in test [10] it was 8.64%; in test [11], -8.76%.

Regarding `CCc1cnc2c(c1Nc1ccc(OC)cc1)c(=O)n(C)c(=O)n2C`, the Percent Effect in test [1] was -1.52%; in [2], 18.2%; in [3], 0.437%; in test [4], -14.7%; in test [5], 2.66%; in test [6], -41.9%. Also, the Percent Effect in [7] was 8.88%; in [8] it was 11.4%; in test [9] it was 4.23%; in test [10], 8.97%; in test [11] it was -11.2%.

For the molecule `Cn1nc2c(cc1=O)CN(CCc1nc3ccccc3c(=O)[nH]1)CC2`, the Percent Effect in [1] was -4.31%; in [2], 5.48%; in test [3], -206%; in test [4] it was -0.89%; in test [5], 8.23%; in test [6], 2.27%. Moreover, the Percent Effect in [7] is 17.9%; in test [8], 6.4%; in test [9], -1.07%; in test [10] it was 0%; in test [11], -7.87%.

On to `Cc1cnn(C2CN(CC(=O)NCCc3ccccc3)C2)c1`, for which the Percent Effect in test [1] is -3.73%; in test [2] it was -10.5%; in test [3], 3.48%; in [4] it was 3.23%; in test [5] it was 1.21%; in test [6], -2.16%. The Percent Effect was -0.254% in test [7]; 8.21% in [8]; 5.42% in [9]; 13.6% in test [10]; 4.88% in [11].

As to `CC[C@@H](CO)NC(=O)c1coc(COc2ccc(OC)cc2)n1`, the Percent Effect in test [1] is -3.54%; in test [2], 10.8%; in [3] it was -5.65%; in [4] it was -1.14%; in [5] it was -2.05%; in [6], -0.744%. The Percent Effect is 5.58% in test [7]; -2.06% in test [8]; 6.45% in test [9]; 18.5% in test [10]; -1.77% in test [11].

As to `Cc1nccn1C1CCCN(C(=O)c2ccc3c(c2)nnn3C)C1` (stereo unspecified), the Percent Effect in [1] was -3.52%; in test [2], 10.5%; in [3], -2.69%; in [4], 0.191%; in [5], -4.95%; in test [6], 5.75%. The Percent Effect in [7] was 9.9%; in test [8], 3.52%; in test [9], 4.43%; in test [10] it was 6.17%; in [11], -4.12%.

Regarding `CCc1nc(CC(=O)N2CCn3c(nnc3C(F)(F)F)C2)cs1`, the Percent Effect in test [1] is -2.58%; in test [2], 0%; in test [3] it was 6.61%; in test [4], 5.79%; in [5], 0.564%; in test [6] it was 4.98%. Also, the Percent Effect in test [7] is 3.17%; in test [8], -25.8%; in test [9] it was -0.49%; in [10], 0%; in test [11], -6.79%.

As to `COCCN1CCC2(CC1)CN(C(=O)N(C)C)c1ccc(C)cc12`, the Percent Effect in test [1] was -5.7%; in test [2], 5.41%; in test [3], -1.76%; in test [4], -3.94%; in [5], -3.62%; in test [6] it was 2.23%. The Percent Effect in test [7] was determined as 6.83%; in test [8] it was 12.1%; in [9], 0%; in test [10] it was 5.13%; in [11] it was 0.0767%.

Consider `O=C(N1CCOCC1)[C@@]12CCO[C@@H]1CCN(Cc1ccccc1F)C2`, for which the Percent Effect was -0.952% in test [1]; -4% in test [2]; -2.07% in test [3]; 6.8% in test [4]; -6.88% in [5]; 29.8% in test [6]. Moreover, the Percent Effect is 12.2% in test [7]; 0.338% in [8]; 1.06% in [9]; -2.56% in test [10]; -3.56% in test [11].

As for `Cc1cc(CN2CCN(C(=O)CCc3cccc(F)c3F)CC2)on1`, the Percent Effect is 2.13% in [1]; 0% in test [2]; -6.33% in [3]; 7.49% in test [4]; 5.99% in test [5]; 10.9% in test [6]. Further, the Percent Effect in test [7] is 0.862%; in test [8] it was -0.409%; in [9], -0.529%; in test [10], 4.88%; in test [11], 0.403%.
